Test results as given in the supplement of paper PMC7156485.
± gives the standard deviation of the averaged measurements.

How the values were obtained:
Details in all cases: concentration: 10 µM; 24 h
HCC1569 [1] = test: cell number relative to DMSO (% of DMSO); higher = more cells (less growth inhibition / toxicity)
Outline: (§1)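 H1.0 nuclear intensity or cell number is expressed as percent of the plate control, with the median of replicates taken. HCC1569 and TDF cells were treated with compounds at 10 µM for 24 h at 37 °C, in triplicate, then fixed and immunostained for H1.0 with DAPI as a nuclear stain. HCC1569 values were smoothed to correct for positional effects.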

TDF [2] = test: as above
Outline: as §1

TDF [3] = test: H1.0 immunofluorescence intensity relative to DMSO (% of DMSO); higher = stronger H1.0 induction, active = 120 or more
Outline: as §1

HCC1569 [4] = test: H1.0 immunofluorescence intensity relative to DMSO (% of DMSO); higher = stronger H1.0 induction, active = 140 or more
Outline: as §1
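Wherever H1.0 immunofluorescence intensity relative to DMSO is given: TDF is a line of transformed human dermal fibroblasts of mesenchymal origin.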
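Wherever cell number relative to DMSO is given: TDF denotes transformed human dermal fibroblasts of mesenchymal origin.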

| Structure (SMILES) | cell number (HCC1569 [1]) | cell number (TDF [2]) | H1.0 immunofluorescence intensity (TDF [3]) | H1.0 immunofluorescence intensity (HCC1569 [4]) |
| --- | --- | --- | --- | --- |
| CC#CC(=O)Nc1cc2c(Nc3ccc(F)c(Cl)c3)ncnc2cn1 [EGFR/ErbB-2/ErbB-4 Inhibitor] | 87.1 | 78.2 | 104 (inactive) | 113 (inactive) |
| O=C(O)/C=C/c1ccc(O)c(O)c1 [Caffeic acid] | 98.5 ± 1.5 | 99.8 ± 4.1 | 94.5 (inactive) | 96.2 (inactive) |
| CCCCCCCCCCCCCCCC(=O)OCC=C(C)C=CC=C(C)C=CC1=C(C)CCCC1(C)C [Retinyl palmitate] | 101 | 99.2 | 93.8 (inactive) | 101 (inactive) |
| CCCCCC(O)CCCC(=O)[O-].[Na+] (centres undefined) [5-hydroxydecanoic acid sodium] | 99.5 | 96 | 99.5 (inactive) | 114 (inactive) |
| Nc1c(Br)cc(Br)cc1CNC1CCC(O)CC1 (centres undefined) [Ambroxol] | 104 ± 5.2 | 109 ± 5.6 | 100 (inactive) | 103 (inactive) |
| COc1ccc2[nH]c(I)c(CCNC(C)=O)c2c1 [2-Iodomelatonin] | 100 | 111 | 92 (inactive) | 93.2 (inactive) |
| CC1OC(OCC2OC(Oc3cc(O)c4c(c3)OC(c3ccc(O)c(O)c3)CC4=O)C(O)C(O)C2O)C(O)C(O)C1O (centres undefined) [Eriocitrin] | 101 | 119 | 89 (inactive) | 84 (inactive) |
| CC(C)C[C@H](NC(=O)C(O)[C@H](N)Cc1ccc([N+](=O)[O-])cc1)C(=O)O.Cl (some centres undefined) | 104 | 104 | 95.3 (inactive) | 93.9 (inactive) |
| COc1ccc(S(=O)(=O)Nc2nc(-c3cccc([N+](=O)[O-])c3)c(CN3CCCCC3)s2)cc1OC | 101 | 98.9 | 89.5 (inactive) | 110 (inactive) |
| Cn1cnc2c(NC3CCCC3)ncnc21 [N6-Cyclopentyl-9-methyladenine] | 76.8 | 98.1 | 97.3 (inactive) | 159 (active) |
| Cc1ccccc1C=CC1=NCCN1.O=C(O)C(=O)O [Metrazoline oxalate] | 96.3 | 81 | 102 (inactive) | 124 (inactive) |
| COc1cc2ncn(-c3cc(OCc4ccc(S(C)(=O)=O)cc4)c(C(N)=O)s3)c2cc1OC [Polo-like Kinase Inhibitor I] | 104 | 96.2 | 92.8 (inactive) | 112 (inactive) |
| C[N+](C)(C)CCCCCC[N+](C)(C)C.[Cl-].[Cl-] [Hexamethonium dichloride] | 98 | 99.9 | 95.6 (inactive) | 87.7 (inactive) |
| CCCCCC=CC=CC(O)CCCCCCCC(=O)O (racemic) | 103 | 96.8 | 103 (inactive) | 97 (inactive) |
| CCCCCC(=O)C=CC1C(O)CC(=O)C1CC=CCCCC(=O)O (centres undefined) [15-keto-prostaglandin E2] | 100 | 108 | 89.3 (inactive) | 90.9 (inactive) |
| COC(=O)Nc1nc2ccc(Sc3ccccc3)cc2[nH]1 [Fenbendazole] | 64 | 95.7 | 99.2 (inactive) | 177 (active) |
| COC(=O)CCc1ccc(OCC(O)CNC(C)C)cc1 (centres undefined) [Esmolol] | 100 | 95.1 | 101 (inactive) | 91.9 (inactive) |
| Cn1c(=O)[nH]c2ncn(C)c2c1=O [1,7-Dimethylxanthine] | 102 | 98.9 | 88 (inactive) | 85.7 (inactive) |
| CC(C)=CCCC(C)=CCOc1ccc2ccc(=O)oc2c1 [Auraptene] | 105 | 103 | 103 (inactive) | 97.1 (inactive) |
| O=C(c1cc(O)c(O)c([N+](=O)[O-])c1)c1ccccc1F | 106 | 106 | 95.7 (inactive) | 99.2 (inactive) |
| O=c1oc2ccccc2c(O)c1Cc1c(O)c2ccccc2oc1=O [Dicoumarol] | 99.6 | 94.5 | 99 (inactive) | 98.4 (inactive) |
